Inconclusive results are not listed. Entries that show only a call come without a potency. A number with no mark means an inactive call. Active and inactive are the calls of the source. Unless noted, the call rests on the fitted dose curve; in most records, active means well fitted curve in the direction sought with a large enough effect in the repeat runs; inconclusive means weak or mixed curves; inactive means no such curve, though single readings can be large; an effect the other way counts as inactive or inconclusive. Where a SMILES comes first, the peptide text is derived from it. [ ]: non-standard residue; d: D form. pGlu = O=C1CC[C@@H](C(=O)O)N1
Legend:
[1] = Primary qHTS for small molecule stabilizers of the endoplasmic reticulum resident proteome: Secreted ER Calcium Modulated Protein (SERCaMP) assay (AID 1508630; active means well fitted curve in the direction sought with a large enough effect; an effect the other way counts as inactive or inconclusive)
How it was run: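 The SH-SY5Y reporter protocol was run at 3 concentrations up to 38.3 uM (primary) or 11 concentrations (follow-up): 16 h compound, 100 nM thapsigargin for 4 h, then extracellular luciferase luminescence.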

[2] = target: Cytochrome P450 2D6 (Homo sapiens) (UniProt P10635); test: Cytochrome P450 family 2 subfamily D member 6 (CYP2D6) small molecule antagonists: luciferase biochemical (cell-free) qHTS assay (AID 1645840); further: nearly all actives have a fitted effect of over 55% in size; further: potency means the concentration at half of the fitted maximal effect
Cytochrome P450 2D6 (Homo sapiens), sequence (P10635 whole entry, looked up): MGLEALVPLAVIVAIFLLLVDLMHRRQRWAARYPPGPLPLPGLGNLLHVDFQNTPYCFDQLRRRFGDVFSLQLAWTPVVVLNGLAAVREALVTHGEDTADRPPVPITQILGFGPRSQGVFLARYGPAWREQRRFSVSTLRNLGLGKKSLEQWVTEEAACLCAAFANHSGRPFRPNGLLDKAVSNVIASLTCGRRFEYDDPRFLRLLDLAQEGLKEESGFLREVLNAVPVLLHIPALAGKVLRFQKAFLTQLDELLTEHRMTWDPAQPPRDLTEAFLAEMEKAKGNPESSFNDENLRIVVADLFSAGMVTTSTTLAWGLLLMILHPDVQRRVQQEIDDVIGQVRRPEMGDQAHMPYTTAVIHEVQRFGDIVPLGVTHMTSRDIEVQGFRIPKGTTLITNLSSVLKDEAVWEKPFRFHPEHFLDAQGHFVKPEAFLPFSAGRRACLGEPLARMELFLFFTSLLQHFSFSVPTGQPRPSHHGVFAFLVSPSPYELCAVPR
How it was run: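 P450-Glo CYP2D6 system: proluciferin substrate converted by enzyme to luciferin, read by luminescence proportional to activity. Enzyme-substrate mix with compound 10 min at room temperature, then NADPH regeneration 1 h before detection reagent.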

[3] = A High-Content qHTS Against Drug Library for the Identification of Small Molecules that Inhibit DYT1 Early Onset Primary Dystonia-Associated Cell Pathology (AID 1645839; calls by dose curve; further: series mostly up to about 46 µM)
How it was run: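 High-content imaging quantified EGFP-TorsinA mislocalization in HEK293-derived cells inducibly expressing DYT1 mutant torsinA, after 48 h exposure to compound given together with tetracycline induction. Cell count served as a toxicity channel alongside %pathology.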

[4] = target: Cytochrome P450 2C9 (Homo sapiens) (UniProt P11712); test: Cytochrome P450 family 2 subfamily C member 9 (CYP2C9) small molecule antagonists: luciferase biochemical (cell-free) qHTS assay (AID 1645842); further: nearly all actives have a fitted effect of over 55% in size; further: potency means the concentration at half of the fitted maximal effect
Cytochrome P450 2C9 (Homo sapiens), sequence (P11712 whole entry, looked up): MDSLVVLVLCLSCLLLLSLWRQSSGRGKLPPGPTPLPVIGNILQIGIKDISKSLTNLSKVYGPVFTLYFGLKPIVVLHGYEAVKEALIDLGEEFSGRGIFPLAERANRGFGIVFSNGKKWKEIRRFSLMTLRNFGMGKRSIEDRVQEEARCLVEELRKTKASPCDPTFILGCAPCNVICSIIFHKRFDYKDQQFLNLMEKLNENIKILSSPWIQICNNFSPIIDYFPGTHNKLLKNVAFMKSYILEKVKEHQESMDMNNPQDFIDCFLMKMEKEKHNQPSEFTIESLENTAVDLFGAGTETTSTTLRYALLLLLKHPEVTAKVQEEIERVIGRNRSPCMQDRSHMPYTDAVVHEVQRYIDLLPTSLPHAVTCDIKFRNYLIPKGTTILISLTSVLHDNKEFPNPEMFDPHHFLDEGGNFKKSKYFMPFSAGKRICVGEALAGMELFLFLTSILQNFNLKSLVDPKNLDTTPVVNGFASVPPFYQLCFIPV
How it was run: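 P450-Glo CYP2C9 system: proluciferin substrate with enzyme in mix containing 0.4% BSA, 10 min at room temperature, then NADPH regeneration solution added and incubated 1 h at 37C. Detection reagent stopped reaction; luminescence read after 20 min as RLU.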

[5] = target: Cytochrome P450 3A4 (Homo sapiens) (UniProt P08684); test: Cytochrome P450 family 3 subfamily A member 4 (CYP3A4) small molecule antagonists: luciferase qHTS assay (AID 1645841); further: nearly all actives have a fitted effect of over 45% in size; further: potency means the concentration at half of the fitted maximal effect
Cytochrome P450 3A4 (Homo sapiens), sequence (P08684 whole entry, looked up): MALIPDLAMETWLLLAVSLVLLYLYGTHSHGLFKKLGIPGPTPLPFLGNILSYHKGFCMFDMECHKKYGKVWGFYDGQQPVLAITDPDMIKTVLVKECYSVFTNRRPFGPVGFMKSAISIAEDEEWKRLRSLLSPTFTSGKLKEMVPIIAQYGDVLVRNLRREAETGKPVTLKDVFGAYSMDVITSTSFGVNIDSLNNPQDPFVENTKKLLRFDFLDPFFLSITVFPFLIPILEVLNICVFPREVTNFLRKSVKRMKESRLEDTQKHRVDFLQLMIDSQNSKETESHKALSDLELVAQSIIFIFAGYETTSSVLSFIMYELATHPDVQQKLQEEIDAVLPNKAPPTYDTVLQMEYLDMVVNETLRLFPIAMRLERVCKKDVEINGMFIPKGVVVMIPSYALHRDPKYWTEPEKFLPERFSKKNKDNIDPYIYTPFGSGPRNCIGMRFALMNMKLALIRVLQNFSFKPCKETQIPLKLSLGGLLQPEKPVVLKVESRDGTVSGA
How it was run: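 Luminescent CYP3A4 activity readout: compounds plus enzyme-substrate mix 10 min at room temperature, reaction started with NADPH regenerating system for 1 h, stopped with detection reagent, read after 20 min. Ketoconazole served as control.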

Compound	Potency [1]	Potency [2]	Potency [3]	Potency [4]	Potency [5]
CCCCCCCCCCCCCCCCCCNC(=O)OC1CCN(C(=O)OC[C@H](COC(=O)N(Cc2cccc[n+]2CC)C(=O)c2ccccc2OC)OC)CC1	inactive	17.4 µM (active)			
[O-][n+]1cccc(/C(Cl)=N/OC[C@@H](O)CN2CCCCC2)c1	inactive		inactive	inactive	
C[C@H]1NCc2cc(-c3ccc4c(=O)c(C(=O)O)cn(C5CC5)c4c3OC(F)F)ccc21	inactive	inactive		inactive	
CC(C)=CCC/C(C)=C/CC/C(C)=C/C(=O)OCC(=O)[C@@]1(O)CC[C@H]2[C@@H]3CCC4=CC(=O)C=C[C@]4(C)[C@H]3[C@@H](O)C[C@@]21C	inactive	inactive		1.74 µM (active)	
CC(=O)OC/C=C(C)/C=C/C=C(C)/C=C/C1=C(C)CCCC1(C)C	inactive		inactive	15.5 µM (active)	
COc1ccccc1OCC1CNC(=O)O1 (stereo unspecified)	inactive	inactive		inactive	
Cc1ccccc1C(=O)N1CC/C(=N\OS(=O)(=O)O)c2ccc(Cl)cc21	inactive	inactive		8.71 µM (active)	
c1ccc(C(O[C@H]2CCCN(CCc3ccc4c(c3)OCO4)C2)c2ccccc2)cc1	inactive	0.0123 µM (active)		24.5 µM (active)	
Cc1c(N)cccc1C(F)(F)F	inactive	inactive		inactive	
CCN1CCN(c2cc(-c3ccc(F)cc3)c3c(n2)CCCCCC3)CC1	inactive		inactive	inactive	
O=C(O)c1cn(C2CC2)c2cc(Cl)c(F)cc2c1=O	inactive	inactive		inactive	
O=C1Cc2cc(Cl)ccc2N1	inactive		inactive	11 µM (active)	
O=C1CCCc2c(O)cccc21	inactive		inactive	inactive	
Cc1c(C)c2c(c(C)c1OC(=O)CCC(=O)OCCO)CC[C@@](C)(CCC[C@H](C)CCC[C@H](C)CCCC(C)C)O2	inactive	12.3 µM (active)			
C/C(=C1\CCOC(=O)S1)N(C=O)Cc1cnc(C)nc1N	inactive		inactive	inactive	
CCOC(=O)NNc1nncc2ccccc12	inactive		inactive	inactive	
O=C(O)[C@@H](O)[C@H](O)[C@H](O)[C@@H](O)C(=O)O	inactive	inactive		inactive	inactive
CCCCNc1ccc(C(=O)OCCN(CC)CC)cc1	inactive	3.47 µM (active)		inactive	

Compound	Potency [1]	Potency [2]	Potency [3]	Potency [4]	Potency [5]
CC(C)(C)c1nnc(NS(=O)(=O)c2ccccc2)s1	inactive	inactive			
O=C(Nc1ccc(Cl)cc1)Nc1ccc(Cl)c(Cl)c1	inactive	inactive		4.36 µM (active)	
CC[C@@H]([C@H](C)O)n1ncn(-c2ccc(N3CCN(c4ccc(OC[C@@H]5CO[C@@](Cn6cncn6)(c6ccc(F)cc6F)C5)cc4)CC3)cc2)c1=O	inactive	inactive			
Nc1ccc2cc3ccc(N)cc3nc2c1	inactive	inactive		inactive	4.36 µM (active)
O=C(CCOCCOCCOCCOCCC(=O)Nc1c(I)cc(I)c(C(=O)O)c1I)Nc1c(I)cc(I)c(C(=O)O)c1I	inactive	inactive		inactive	inactive
CCC(=O)Oc1ccc2c(c1)CC[C@@H]1[C@@H]2CC[C@@]2(C)[C@H]1C[C@@H](OC(=O)CC)[C@@H]2OC(=O)CC	inactive		inactive	8.71 µM (active)	
CC(=O)[C@H]1CC[C@H]2[C@@H]3C=CC4=CC(=O)CC[C@@]4(C)[C@@H]3CC[C@]12C	inactive	15.5 µM (active)			
CO[C@@H]1[C@@H](OC)[C@H](C)[C@@](O)(CC(=O)O)O[C@H]1[C@H](C)[C@H]1O[C@@]2(CC[C@@](C)([C@H]3CC[C@@](C)([C@@H]4O[C@@H]([C@H]5O[C@](C)(O)[C@H](C)C[C@@H]5C)C[C@@H]4OC4C[C@H](OC)[C@@H](OC)[C@H](C)O4)O3)O2)C[C@H](O)[C@H]1C (stereo partly specified)	inactive	inactive		inactive	
CCNC(=O)[C@@H]1CCCN1C(=O)[C@H](CCCN=C(N)N)NC(=O)[C@H](CC(C)C)NC(=O)CNC(=O)[C@H](Cc1ccc(O)cc1)NC(=O)[C@H](CO)NC(=O)[C@H](Cc1c[nH]c2ccccc12)NC(=O)[C@H](Cc1cnc[nH]1)NC(=O)[C@@H]1CCC(=O)N1 ([pGlu]HWSYGLRP-NHEt)	inactive	inactive		inactive	
CC(=O)N(CC(O)CO)c1c(I)c(C(=O)NCCO)c(I)c(C(=O)NCC(O)CO)c1I (stereo unspecified)	inactive	inactive		inactive	inactive
CC1(C)O[C@@H]2C[C@H]3[C@@H]4CCC5=CC(=O)C=C[C@]5(C)[C@@]4(F)[C@@H](O)C[C@]3(C)[C@]2(C(=O)CO)O1	inactive		inactive	inactive	
CC1(C)OC(=O)Nc2ccc(Br)cc21	inactive		inactive	inactive	
C[C@@]12CCC[C@H]1[C@@H]1CC[C@H]3C[C@@H](O)CC[C@]3(C)[C@H]1CC2	inactive		inactive	22.9 µM (active)	
CC(=O)OCC[N+](C)(C)C	inactive		inactive	inactive	
Cc1cc(OCCOCC[N+](C)(C)Cc2ccccc2)ccc1C(C)(C)CC(C)(C)C	inactive	7.76 µM (active)			
CC(C)Cc1ccc(C(C)C(=O)OCc2ccccn2)cc1 (stereo unspecified)	inactive		inactive	9.77 µM (active)	
CCOC(=O)c1ccc(NC(=O)CN2CCCCC2)cc1	inactive		inactive	inactive	
COC(=O)c1ccc(NC(C)=O)cc1OC	inactive	inactive		inactive	

Source: PubChem BioAssay (NCATS)
